Assay [1] in a line: E. coli DRC41 culture turbidity changes, primary screen, E. coli filamentation inducer project, strain DRC41, OD650, 48 h (AID 1152).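 Also: E. coli MC1000 strain DRC41 lacking acrAB efflux pump and sulA.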 As to conditions: E. coli DRC41 (acrAB sulA), higher = more signal, called active from +8 up or from −8 down.
Assay [2] in a line: small-molecule binders of probe aLefty1, primary screen, biochemical, small-molecule microarray, 635/667 nm fluorescence (AID 1153).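 Also: score merges spot fluorescence with signal-to-noise ratio from the scanned slide images.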 As to conditions: higher = more signal.
Assay [3] can be described thus: PSAC antagonists in infected red cells, primary screen, cell-based, P. falciparum Indochina, OD700, 1 h (AID 1154). As to conditions: P. falciparum Indochina infected RBC osmotic lysis, higher = more signal, called active from +8 up or from −8 down.
Assay [4] in a line: PSAC antagonists in infected red cells, primary screen, cell-based, P. falciparum Indochina, OD700, 2 h (AID 1155).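 Also: lysis reports solute entry through the parasite surface anion channel PSAC; channel blockers reduce lysis of infected cells.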 The settings on record: P. falciparum Indochina infected erythrocytes, osmotic lysis OD700; higher = more signal, called active from +8 up or from −8 down.
Assay [5] is described as follows: osmotic lysis modulators in infected erythrocytes, primary screen, PSAC antagonist project, cell-based, P. falciparum Indochina, OD700, 3 h (AID 1156). The settings on record: higher = more signal, called active from +8 up or from −8 down.
Assay [6] in a line: PSAC antagonists in infected red cells, primary screen, cell-based, P. falciparum Indochina, OD700, 18 h (AID 1157). As to conditions: P. falciparum Indochina infected erythrocytes, osmotic lysis OD700, 18 h; higher = more signal, called active from +8 up or from −8 down.
Assay [7] can be described thus: modulators of S6 phosphorylation in cells, primary screen, cell-based, A549, cytoblot, luminescence, serum-stimulated (AID 1158).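 Also: serum-stimulated A549 lung adenocarcinoma cells; signal is phosphorylated S6 detected by cytoblot immunostaining with HRP secondary.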 The settings on record: A549 phospho-S6 cytoblot, 5 h, higher = more signal.
The target of assay [8] is NADPH oxidase 2 (Homo sapiens) (UniProt P04839). As to the kind of experiment: NOX2-dependent H2O2 signal modulators, primary screen, NOX inhibitor project, cell-based, HEK293-NOX2, PMA-stimulated, Amplex Red fluorescence (AID 1159). Also: test concentration not given here. The settings on record: 45 min, higher = more signal, called active from +8 up or from −8 down.
Chain of NADPH oxidase 2 (Homo sapiens) (P04839 whole entry, looked up): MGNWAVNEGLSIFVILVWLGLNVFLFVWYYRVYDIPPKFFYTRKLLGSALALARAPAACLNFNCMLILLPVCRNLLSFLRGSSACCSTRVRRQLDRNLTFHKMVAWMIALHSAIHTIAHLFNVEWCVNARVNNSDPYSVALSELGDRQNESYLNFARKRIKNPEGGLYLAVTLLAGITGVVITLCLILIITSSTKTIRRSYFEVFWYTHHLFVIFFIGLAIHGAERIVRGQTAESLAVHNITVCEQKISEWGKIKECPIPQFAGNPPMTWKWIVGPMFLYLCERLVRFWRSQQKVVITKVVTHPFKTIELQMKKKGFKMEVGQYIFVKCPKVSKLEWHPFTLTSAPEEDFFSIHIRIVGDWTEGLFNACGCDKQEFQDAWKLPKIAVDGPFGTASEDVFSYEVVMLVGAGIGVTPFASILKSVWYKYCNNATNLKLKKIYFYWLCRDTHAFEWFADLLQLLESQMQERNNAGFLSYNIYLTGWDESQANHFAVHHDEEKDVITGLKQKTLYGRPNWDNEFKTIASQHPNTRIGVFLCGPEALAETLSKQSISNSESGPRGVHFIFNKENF
Assay [9] addresses NADPH oxidase 4 (Homo sapiens) (UniProt Q9NPH5). As to the kind of experiment: NOX4-dependent H2O2 signal modulators, primary screen, NOX inhibitor project, cell-based, HEK293-NOX4, tetracycline-induced, Amplex Red fluorescence (AID 1160). The settings on record: 45 min, higher = more signal, called active from +8 up or from −8 down.
Assay [10] deals with NADPH oxidase 5 (Homo sapiens) (UniProt Q96PH1). As to the kind of experiment: NOX5-dependent H2O2 signal modulators, primary screen, NOX inhibitor project, cell-based, HEK293-NOX5, Amplex Red fluorescence (AID 1161). As to conditions: HEK293-NOX5, ionomycin, 45 min, higher = more signal.
Chain of NADPH oxidase 5 (Homo sapiens) (Q96PH1 whole entry, looked up): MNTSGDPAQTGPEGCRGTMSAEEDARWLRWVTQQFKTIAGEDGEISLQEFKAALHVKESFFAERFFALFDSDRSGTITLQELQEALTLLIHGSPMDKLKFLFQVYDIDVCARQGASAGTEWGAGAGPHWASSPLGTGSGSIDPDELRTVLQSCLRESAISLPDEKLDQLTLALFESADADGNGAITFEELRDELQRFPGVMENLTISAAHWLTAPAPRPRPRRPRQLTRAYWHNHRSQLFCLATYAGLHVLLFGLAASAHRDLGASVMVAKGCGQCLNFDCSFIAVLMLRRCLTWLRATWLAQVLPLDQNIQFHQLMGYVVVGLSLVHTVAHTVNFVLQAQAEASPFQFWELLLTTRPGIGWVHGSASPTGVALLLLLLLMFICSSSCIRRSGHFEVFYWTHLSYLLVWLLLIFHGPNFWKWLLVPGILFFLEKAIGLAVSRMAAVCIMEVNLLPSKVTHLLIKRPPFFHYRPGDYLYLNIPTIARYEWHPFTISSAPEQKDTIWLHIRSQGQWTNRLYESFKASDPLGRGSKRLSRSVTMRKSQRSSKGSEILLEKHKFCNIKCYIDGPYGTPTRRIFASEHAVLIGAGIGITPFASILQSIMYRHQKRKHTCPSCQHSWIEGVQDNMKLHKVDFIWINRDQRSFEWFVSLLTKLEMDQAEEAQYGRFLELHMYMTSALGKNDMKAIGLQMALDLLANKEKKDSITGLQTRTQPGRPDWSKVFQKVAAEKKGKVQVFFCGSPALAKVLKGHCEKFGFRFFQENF
Assay [11] in a line: A549 cell viability effects, profiling panel, calcein-AM fluorescence, 48 h, basal (AID 1162). Also: test concentration not given here. The settings on record: higher = more signal.
Assay [12] can be described thus: adipocyte viability effects, profiling panel, cell-based, 3T3-L1 adipocytes, calcein-AM fluorescence, 48 h, basal (AID 1163). Also: test concentration not given here. The settings on record: 3T3-L1 adipocytes viability, higher = more signal.
Assay [13] in a line: HepG2 cell viability effects, profiling panel, calcein-AM fluorescence, 48 h, basal (AID 1164). Also: test concentration not given here. The settings on record: higher = more signal.
The nature of assay [14]: MM1S cell viability effects, profiling panel, calcein-AM fluorescence, 48 h, basal (AID 1165).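 Also: viability of MM1S multiple myeloma cells under basal unstimulated conditions; test concentration not given here.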 As to conditions: higher = more signal.
A short description of assay [15]: basal RPMI8226 viability, no added stimulus, profiling panel, cell-based, calcein-AM fluorescence, 48 h, PK04 Diversity Set (AID 1166).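 Also: cells grown under basal conditions without added stimulus; test concentration not given here.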 As to conditions: RPMI8226 myeloma viability, higher = more signal.
Assay [16] is described as follows: basal HepG2 mitochondrial membrane potential changes, profiling panel, cell-based, JC-1 fluorescence, 24 h, 100 nL compound (AID 1167). Also: test concentration not given here. The settings on record: higher = more signal.
Assay [17] is described as follows: basal 3T3-L1 adipocyte mitochondrial potential changes, profiling panel, cell-based, JC-1 fluorescence, 3T3-L1 adipocytes, 24 h, 100 nL compound (AID 1168). Also: test concentration not given here. As to conditions: JC-1 mitochondrial fluorescence, higher = more signal, called active from +8 up or from −8 down.
Assay [18] can be described thus: basal RPMI8226 mitochondrial membrane potential changes, profiling panel, cell-based, JC-1 fluorescence, 24 h, 100 nL compound (AID 1169). Also: test concentration not given here. As to conditions: RPMI8226 myeloma, JC-1 mitochondrial potential fluorescence, higher = more signal.
Assay [19] can be described thus: basal MM1S mitochondrial membrane potential changes, profiling panel, cell-based, JC-1 fluorescence, 24 h, 100 nL compound (AID 1170). Also: test concentration not given here. As to conditions: higher = more signal.
A short description of assay [20]: A549 lung cancer cell viability effects, profiling panel, resazurin fluorescence, 24 h, PK04 Diversity Set (AID 1171). Also: test concentration not given here. As to conditions: higher = more signal, called active from +8 up or from −8 down.

Activity calls are given as the source filed them.

Chain of NADPH oxidase 4 (Homo sapiens) (Q9NPH5 whole entry, looked up): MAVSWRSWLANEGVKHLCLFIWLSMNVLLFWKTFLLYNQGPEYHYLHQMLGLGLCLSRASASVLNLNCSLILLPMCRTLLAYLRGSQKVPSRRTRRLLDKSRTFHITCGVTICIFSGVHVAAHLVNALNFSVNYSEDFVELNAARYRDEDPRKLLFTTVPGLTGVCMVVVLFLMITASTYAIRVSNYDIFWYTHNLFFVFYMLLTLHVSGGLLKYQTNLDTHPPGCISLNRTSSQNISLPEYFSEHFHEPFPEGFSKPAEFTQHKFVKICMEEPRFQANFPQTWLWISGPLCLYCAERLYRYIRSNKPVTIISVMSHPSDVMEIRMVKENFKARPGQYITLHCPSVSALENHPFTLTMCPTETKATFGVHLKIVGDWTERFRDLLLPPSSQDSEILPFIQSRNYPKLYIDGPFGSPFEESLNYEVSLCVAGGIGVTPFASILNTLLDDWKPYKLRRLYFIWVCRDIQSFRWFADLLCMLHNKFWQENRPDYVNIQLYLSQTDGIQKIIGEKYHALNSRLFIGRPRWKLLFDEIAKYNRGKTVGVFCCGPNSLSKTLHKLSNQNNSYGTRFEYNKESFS

Regarding `[N-]=[N+]=NCc1ccccc1[C@H]1OC(c2ccc(OCCCO)cc2)=N[C@@]1(Cc1ccccc1)C(=O)N1CCOCC1`, the z-score in [1] was -0.686 (inactive); in assay [3] it was 28.8 (active); in assay [4] it was 25.7 (active); in [5] it was 2.96 (inactive); in assay [6], 2.24 (inactive); in assay [7], 0.692. Further, the z-score is -0.0281 (inactive) in [8]; 0.154 (inactive) in assay [9]; -0.526 in assay [10]; 0.281 in assay [11]; 0.491 in [12]; 0.556 in assay [13]. Further, the z-score in assay [14] is -1.45; in assay [15], -1.11; in assay [16] it was 0.213; in assay [17], -1.67 (inactive); in [18], -0.887; in assay [19], 0.35. For the same compound, the z-score in assay [20] is 1.56 (inactive). The composite z-score in [2] is 0.321.

Consider `COc1ccc([Si](C)(C)[C@H]2[C@H](CCn3cc([C@H](O)c4ccccc4)nn3)O[C@@]3(C(=O)N(c4ccccc4)c4ccccc43)[C@@H]2C)cc1`, for which the z-score in assay [1] is 1.13 (inactive); in assay [3] it was 6.6 (inactive); in [4], 1.67 (inactive); in [5], 0.56 (inactive); in assay [6] it was 1.23 (inactive); in assay [7], 0.448. For the same compound, the z-score in assay [8] was 1.47 (inactive); in assay [9] it was 1.3 (inactive); in assay [10], 1.33; in [11], -0.13; in assay [12] it was 0.885; in assay [13], -1.31. The z-score in assay [14] is -0.54; in assay [15], -3.18; in assay [16], 1.63; in [17], 0.291 (inactive); in assay [18], -0.932; in assay [19], -0.794. In assay [20], the z-score was -0.853 (inactive). Further, in [2], the composite z-score was determined as 0.0004.

For `CCCC[C@H]1OB(O)C[C@H]2C1=C(C)C[C@H]1C(=O)C=CC(=O)[C@H]12`, the z-score is -0.202 (inactive) in [1]; 1.7 (inactive) in assay [3]; 0.183 (inactive) in assay [4]; 0.816 (inactive) in assay [5]; 0.182 (inactive) in [6]; -0.0244 in assay [7]. The z-score in assay [8] is -1.12 (inactive); in assay [9], -1.25 (inactive); in assay [10] it was -1.18; in assay [11] it was -0.252; in assay [12], -1.14; in assay [13], -0.799. In addition, the z-score in assay [14] is -3.35; in assay [15] it was -3.16; in [16], -3.39; in assay [17], -1.24 (inactive); in [18], -0.937; in assay [19], -2.13. The z-score in assay [20] is -0.443 (inactive). Further, in assay [2], the composite z-score is -0.06.

With `COc1cc2c(cc1O)C(c1ccc(CN3CCCC3)cc1)N(Cc1cccc(OC(F)(F)F)c1)CC2` (stereo not given), the z-score is -4.5 (inactive) in [1]; 12.3 (active) in [3]; 2.62 (inactive) in assay [4]; -0.608 (inactive) in assay [5]; 1.14 (inactive) in assay [6]; -0.223 in assay [7]. The z-score was -8.71 (active) in [8]; -4.77 (inactive) in assay [9]; -6.04 in assay [10]; -4.78 in assay [11]; 0.0154 in assay [12]; -5.64 in [13]. The z-score was -3.22 in [14]; -4.48 in [15]; -3.43 in assay [16]; 1.04 (inactive) in [17]; -0.955 in assay [18]; -2.64 in assay [19]. Also, the z-score in assay [20] is -4.45 (inactive). The composite z-score in assay [2] was -0.131.

On to `COCCOC(=O)N1C(=O)[C@@]2(c3cc(C#CCCO)ccc31)[C@H](C(=O)N1CCN(c3ncccn3)CC1)[C@H]1C(=O)O[C@H](c3ccccc3)[C@H](c3ccccc3)N1[C@@H]2c1ccc(O)cc1`, for which the z-score is 1.35 (inactive) in [1]; 1.78 (inactive) in assay [3]; 0.133 (inactive) in assay [4]; 1.21 (inactive) in assay [5]; 0.684 (inactive) in assay [6]; 0.188 in assay [7]. Moreover, the z-score is 1.69 (inactive) in assay [8]; 1.21 (inactive) in assay [9]; 1.29 in assay [10]; 1.61 in [11]; 0.222 in assay [12]; 1.54 in [13]. Besides, the z-score was 0.14 in assay [14]; 0.0881 in [15]; -0.141 in assay [16]; 0.339 (inactive) in [17]; -0.614 in [18]; -1.07 in [19]. Also, in assay [20], the z-score was 0.249 (inactive). In addition, the composite z-score in assay [2] was -0.36.

With `CCC(CC)C(O)C1C=CC2C(=O)N(C)C(=O)C2N1N1CCCCC1` (stereo not given), the z-score in assay [1] was -1.65 (inactive); in [3], 1.41 (inactive); in assay [4], 0.787 (inactive); in assay [5] it was 0.156 (inactive); in [6], 0.729 (inactive); in assay [7], -1.17. Moreover, the z-score in [8] was -0.893 (inactive); in [9], -1.17 (inactive); in [10], -1.35; in [11], -0.0236; in [12] it was -0.505; in assay [13] it was -0.502. Also, the z-score in [14] is -0.651; in assay [15], -0.521; in assay [16], -1.34; in [17] it was -0.115 (inactive); in assay [18], 0.153; in assay [19] it was -0.557. For the same compound, the z-score in assay [20] is 0.0051 (inactive). The same compound had a composite z-score in assay [2] of 0.361.

On to `COC(=O)[C@@H]1N=C(c2ccc(OCCCO)cc2)O[C@@H]1c1ccccc1CN=[N+]=[N-]`, for which the z-score in [1] was 0.664 (inactive); in assay [3], 25 (active); in [4], 9.39 (active); in assay [5], -0.5 (inactive); in assay [6], 1.33 (inactive); in assay [7] it was -0.239. Further, the z-score was -0.817 (inactive) in assay [8]; 0.827 (inactive) in assay [9]; 0.0949 in assay [10]; 0.432 in assay [11]; -0.446 in assay [12]; -0.198 in assay [13]. In addition, the z-score was -0.329 in assay [14]; -0.717 in assay [15]; -1.07 in [16]; 1.43 (inactive) in assay [17]; -0.16 in assay [18]; -0.741 in assay [19]. Also, the z-score in assay [20] was 1.07 (inactive). For the same compound, in assay [2], the composite z-score amounted to 0.881.

Consider `CCOC(=O)C1=C(C(=O)OCC)N(S(=O)(=O)CC[Si](C)(C)C)[C@H](c2ccccc2)CC1`, for which the z-score in assay [1] is -0.941 (inactive); in assay [3] it was 1.23 (inactive); in assay [4], 0.763 (inactive); in [5] it was 0.106 (inactive); in assay [6] it was 0.19 (inactive); in assay [7], -0.405. For the same compound, the z-score in [8] was -0.135 (inactive); in assay [9], 0.232 (inactive); in assay [10], 0.134; in assay [11], -2.6; in [12], -0.872; in assay [13] it was -2.78. In addition, the z-score was -1.02 in assay [14]; -4.13 in assay [15]; 3.63 in [16]; -0.0617 (inactive) in assay [17]; -0.982 in assay [18]; -3.04 in [19]. Besides, the z-score in [20] was 0.571 (inactive). The composite z-score in assay [2] amounted to 0.174.

For `C[C@@H](OCc1ccccc1)C1NC(=O)[C@@]23C(=O)N[C@@H](Cc4ccccc4)C2[C@H](C)[C@@]2(C)O[C@H]2C3/C=C/C/C=C\CNC(=O)[C@H](Cc2ccccc2)NC1=O` (stereo not given in full), the z-score was 0.725 (inactive) in assay [1]; 1.18 (inactive) in [3]; 0.012 (inactive) in assay [4]; 0.526 (inactive) in assay [5]; 0.156 (inactive) in assay [6]; 0.858 in [7]. Besides, the z-score was 0.487 (inactive) in assay [8]; 0.924 (inactive) in assay [9]; 0.349 in assay [10]; 0.247 in assay [11]; 0.854 in assay [12]; 0.235 in assay [13]. Further, the z-score is -1.42 in assay [14]; -2.1 in assay [15]; 0.637 in assay [16]; -0.355 (inactive) in [17]; -0.497 in assay [18]; 0.546 in [19]. Also, in [20], the z-score is -0.792 (inactive). For the same compound, in assay [2], the composite z-score was -0.0544.

(Values after PubChem BioAssay.)
